# High-throughput results from PubChem.
# TGFb inhibitor: TGF-b pathway inhibition | HepG2 CAGA-GFP TGF-b/SMAD3 reporter, GFP fluorescence, 18 h; TGF-beta stimulated, 500 pg/mL final | Potency, µM (highest dose often 46.1 µM), without a hit: at the top dose activity, negative = inhibition, hits mostly inhibitors | 410,000 compounds, 1.2% hits; also: potency is read from the fitted curve at half-maximal effect; % is scaled to controls: 0 for no effect and ±100 for the full control effect; nearly all actives have a fitted effect of over 65% in size
#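 HEPG2 CAGA-GFP, 1000 cells/well; 2 h settle, 37 C; cpd via pin tool; TGF-b 500 pg/mL final; 18 h, 37 C; GFP imaging ex488/em500-530; %Activity normalised to -TGF-b and +DMSO controls; CRC fit, curve class.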
# IL-1B inflam inh: inflammasome signaling inhibition, IL-1 beta readout; THP-1 LPS/ATP IL-1B secretion, AlphaLISA, 16 h; active compounds read low; activity change, % at 57.5 µM; AID 743279; 360,000 compounds, 4.7% hits; in the data active = activity change below about -50%; inconclusive = mostly about -30% to -49%; also: % is scaled to controls: 0 for no effect and ±100 for the full control effect
#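 Secreted IL-1B measured by AlphaLISA bead assay after 16 h compound exposure of THP-1 cells; compounds (final up to 57.5 uM) added 1 h before LPS (250 ng/mL) and ATP (1.25 mM) stimulation; lower signal means less secretion.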
# DT40 TDP1 no CPT: qHTS for Inhibitors of human tyrosyl-DNA phosphodiesterase 1 (TDP1): qHTS in cells in absence of CPT; DT40 Tdp1-/- hTDP1 cells, no CPT, ATP luminescence, 48 h; 420,000 compounds, 15% hits; Potency, µM (titrated, usually from 46.2 µM), inactives show top-dose activity change, negative = growth inhibition, hits mostly inhibitors; also: potency is read from the fitted curve at half-maximal effect; % is scaled to controls: 0 for no effect and ±100 for the full control effect; nearly all actives have a fitted effect of over 55% in size
#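 Camptothecin absent (DMSO only). Human TDP1-complemented DT40 knockout cells, 400 cells/well, 37 °C for minimum 48 hr; ATP measured via CellTiter-Glo, 30 min dark incubation, luminescence.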
# S-ASM inh: human S-ASM enzyme inhibition; P17405; placental ASM, HMU-PC fluorogenic substrate, 60 min; Potency, µM (titrated, usually from 57.5 µM), for inactives: at the highest dose activity change, negative = inhibition, usual class: inhibitors; 340,000 compounds, 0.006% hits; also: potency is read from the fitted curve at half-maximal effect
# Target sequence (P17405 47-631 limits assumed): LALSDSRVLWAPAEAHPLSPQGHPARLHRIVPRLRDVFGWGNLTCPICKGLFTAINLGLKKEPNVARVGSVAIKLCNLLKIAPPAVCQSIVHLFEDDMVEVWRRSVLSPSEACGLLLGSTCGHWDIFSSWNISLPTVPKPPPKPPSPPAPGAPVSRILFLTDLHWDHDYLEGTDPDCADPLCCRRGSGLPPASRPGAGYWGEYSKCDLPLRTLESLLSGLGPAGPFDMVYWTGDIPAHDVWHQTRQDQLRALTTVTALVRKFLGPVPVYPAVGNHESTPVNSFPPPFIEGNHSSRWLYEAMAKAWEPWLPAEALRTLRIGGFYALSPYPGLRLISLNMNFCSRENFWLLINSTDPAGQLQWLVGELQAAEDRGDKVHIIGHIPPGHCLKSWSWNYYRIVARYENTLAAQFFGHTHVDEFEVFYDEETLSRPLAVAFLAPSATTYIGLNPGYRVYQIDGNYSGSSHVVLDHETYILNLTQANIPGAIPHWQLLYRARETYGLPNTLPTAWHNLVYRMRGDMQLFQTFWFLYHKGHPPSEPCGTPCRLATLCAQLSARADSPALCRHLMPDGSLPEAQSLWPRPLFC
#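 Steps: dispense placental human ASM, pin compound, wait 10 min at room temperature, add HMU-PC0 substrate at 9 uM final, incubate 60 min at 37 °C, add stop solution raising pH to 10, read fluorescence.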
# DT40 TDP1 CPT: growth inhibition of DT40 Tdp1-/-;hTDP1 cells with camptothecin (screen for TDP1 inhibitors); 420,000 compounds, 12% hits; Potency, µM (series often up to 46.2 µM), for inactives: at the highest dose activity change, negative = growth inhibition, usual class: inhibitors; chicken DT40 Tdp1-/-;hTDP1 cells + 20 nM CPT, ATP luminescence, 48 h; also: potency is read from the fitted curve at half-maximal effect; % is scaled to controls: 0 for no effect and ±100 for the full control effect; nearly all actives have a fitted effect of over 55% in size
#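 Chicken DT40 Tdp1-/- cells complemented with human TDP1, 400 cells/well, exposed to compounds plus 20 nM camptothecin for at least 48 h at 37 C; viability read as ATP content by CellTiter-Glo luminescence.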
# HepG2 viability: HepG2 cytotoxicity, counter-screen for TGF-b inhibitors | HepG2 CAGA-GFP viability, ATP luminescence, 18 h | Potency, µM (highest dose often 46.1 µM), without a hit: at the highest dose activity change, negative = cytotoxicity, usual class: cytotoxic | 410,000 compounds, 0.76% hits | AID 588856; also: potency is read from the fitted curve at half-maximal effect
#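 HepG2 CAGA-GFP cells (1000/well, DMEM with 1% FBS) received compound, then TGF-beta at 500 pg/mL final, and were incubated 18 hours at 37 degrees C. Viability was read by CellTiter-Glo luminescence. Media-only wells were set as complete cell-killing and DMSO as no toxicity.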
# * hit, by the source's call; i = inactive; ? = inconclusive; nt = not tested or not shown; ! = not confirmed by another sample; [ ] = dose if it differs, or a comment. Sampled rows, rich in hits. Any-hit rate of the full collection: about 19%. Unless noted, calls follow the shape of the dose curve; as a rule, active = well fitted curve in the direction sought with a large enough effect; inconclusive = small, poorly fitted or top-dose-only effect, or another doubt; inactive = no such curve, though single readings can be large; an effect the other way counts as inactive or inconclusive.
SMILES,TGFb inhibitor,IL-1B inflam inh,DT40 TDP1 no CPT,S-ASM inh,DT40 TDP1 CPT,HepG2 viability
CCc1nc2c(OCc3ccccc3C)cccn2c1N(C)C(=O)CC(C)C,-3.3%,1.2,18.4µM*,nt,20.6µM*,-19.2%
Cc1ccc(S(=O)(=O)N2CCCN(C)c3nc4ccccc4nc32)cc1,-0.5%,-1.6,16.4µM*,136.5%,?,-13.6%
CCCN1CCC(=O)N(CCSc2ccc(OC)cc2)CC1,-14.0%,32.1,5.8µM*,2.3%,5.8µM*,-24.6%
O=C(CSc1nnc(N2CCCC2)n1-c1cccc(Cl)c1)N1CCN(c2ccccn2)CC1,-11.5%,-23.7,20.6µM*,nt,?,-23.1%
Cc1ccc(C(=O)N/N=C\c2sccc2C)cn1,-2.9%,-15.8,10.4%,3.6%,0.6%,-11.5%
COc1cc([N+](=O)[O-])ccc1NC(=O)c1cccc(NC(=O)C(C)C)c1,0.8%,nt,29.1µM*,-4.2%,?,5.3%
CCOc1ccc(NS(=O)(=O)c2cc(C(=O)N3CCC3)ccc2Cl)cc1,-2.5%,1.4,?,nt,?,-2.0%
COC(=O)c1cccc(N2C(=O)C[C@](Sc3ccc(C)cc3)(C(=O)OC)[C@H]2c2ccccc2)c1,nt,7.0,23.1µM*,nt,?,nt
CC1(c2ccc(Cl)cc2)CC(C)(C)N(C(=O)c2ccccc2)c2ccccc21 (stereo not drawn),?,nt,?,nt,?,-14.1%
CC(C)(C)c1ccc(-c2nnc3sc(-c4ccncc4)nn23)cc1,38.1%,-6.2,?,-5.7%,12.6µM*,-16.5%
Cc1cccc(C)c1NC(=O)NC1CC2CCC(C1)N2Cc1cccs1 (stereo not drawn),-3.2%,-12.2,-0.6%,2.6%,0.9%,6.1%
CC(C)C[C@@H](CN1CCC[C@@H]1CN1C(=O)C(=O)NC[C@@H]1Cc1ccccc1)N1C[C@H](Cc2ccccc2)N(CC2CCCCCC2)C(=O)C1=O,?,-24.3,?,-3.0%,?,2.3%
COCc1ccc(C(=O)N2CCCC(C(=O)c3ccc(SC)cc3)C2)o1 (stereo not drawn),-32.9%,0.0,?,0.3%,?,-8.2%
CC(C)C[C@H]1CNC(=O)C(=O)N1C[C@H]1CCCN1C[C@H](CC(C)C)N1C[C@H](CC(C)C)N(CCc2ccccc2)C(=O)C1=O,nt,-74.7*,?,nt,?,nt
CNS(=O)(=O)c1cn(CC(=O)Nc2ccc(C)c(N(C)C)c2)cc1S(=O)(=O)NC,-4.6%,nt,-5.9%,nt,-22.4%,2.3%
Cc1ccc(/C=N/NC(=O)c2ccccn2)s1,2.3%,-8.2,?,4.2%,?,-31.1%
COc1ccccc1-c1cc(C(=O)N/N=C\c2cn(C)nc2C)c2ccccc2n1,9.4%,0.6,13µM*,5.0%,?,6.6%
CC1(C(=O)NCc2cccs2)CCN1C(=O)Cc1cccc2ccccc12 (stereo not drawn),-6.8%,-4.4,16.4µM*,nt,29.1µM*,-32.2%
CCOC(=O)c1ccc(NS(=O)(=O)c2ccc3c(c2)CCN3C(=O)CC)cc1,-29.3%,nt,?,nt,13µM*,-17.5%
NS(=O)(=O)c1ccc(N2N=C(c3ccccc3)CC2c2cccc(Br)c2)cc1 (stereo not drawn),?,-57.3*,-28.6%,i,-20.1%,-75.7%
CCOC(=O)N1CCC(Nc2c(NCCCN3CCN(C4CCCCC4)CC3)c(=O)c2=O)CC1,-2.3%,-5.0,-3.3%,8.0%,-3.6%,10.7%
CCn1c2ccccc2c2cc(/C=N/n3c(-c4cc(C)[nH]n4)n[nH]c3=S)ccc21,?,30.8,?,12.7%,20.6µM*,-35.7%
Cc1ccc(-c2cc(NC(=O)COc3ccc(Cl)cc3C)on2)cc1,-3.2%,nt,-22.5%,nt,-11.9%,-27.7%
CCOc1cc(C(=O)NN=C2CCCC2)cc(OCC)c1OCC,?,36.8,15.9%,-0.7%,-6.7%,6.6%
COc1ccc(NC(=O)CSc2nc(=O)n(CCN3CCOCC3)c3c2CCCC3)c(OC)c1,-19.2%,0.0,-25.0%,2.8%,4.6%,-1.3%
SMILES,TGFb inhibitor,IL-1B inflam inh,DT40 TDP1 no CPT,S-ASM inh,DT40 TDP1 CPT,HepG2 viability
Cc1cccc(OCCSc2nc3ccccc3n2CC(=O)N2CCOCC2)c1C,1.7%,nt,?,nt,-22.2%,-20.8%
CC(=O)NCCc1nc2ccccc2n1CCOc1cccc(C)c1,-6.2%,4.5,?,6.2%,?,6.4%
COc1ccccc1CCNC(=O)Cn1c(=O)oc2ccccc21,0.0%,3.7,?,6.2%,20.6µM*,3.6%
COc1ccc(-c2cc(C(=O)NNC(=O)c3csc(N4CCOCC4)n3)c3ccccc3n2)cc1OC,-2.7%,-16.0,16.4µM*,-7.9%,20.6µM*,5.6%
COC[C@@H]1CCCN1c1ccc2c(c1)O[C@H](COCc1ccccc1)CN([C@@H](C)c1ccccc1)S2(=O)=O,nt,20.4,3.66µM*,nt,2.59µM*,nt
O=C1CCc2cc(S(=O)(=O)NCCC(=O)NC3CCCCC3)ccc2N1,-9.9%,9.8,21.9%,3.7%,7.0%,2.4%
CC1(C)CC(N=Cc2c(O)n(Cc3ccc4c(c3)OCO4)c(=O)c3ccccc23)CC(C)(C)N1,3.0%,-106.7*,7.31µM*,-5.8%,6.51µM*,-16.0%
Cc1oc(C(C)(C)C)cc1-c1cc(NC(=O)c2ccc([N+](=O)[O-])cc2)n[nH]1,40.8%,-63.3*,?,-1.5%,?,17.0%
CC(=O)Nc1ccc(S(=O)(=O)NCCS(=O)(=O)N2CCN(c3ccccc3F)CC2)cc1,-19.2%,22.7,20.6µM*,-3.6%,16.4µM*,-19.8%
Cc1cc(C)n2c(Nc3c(C)cccc3C)c(CC(C)C)nc2n1,nt,-4.1,23.1µM*,nt,?,nt
COc1ccc(C(OCC(O)CNCCc2ccccc2)c2ccc(OC)cc2)cc1 (stereo not drawn),?,-107.2*,18.4µM*,-0.1%,23.1µM*,-76.3%
COc1ccc(N=C2C(=O)N3c4c(cccc42)C(C)=CC3(C)C)cc1,-1.4%,46.0,2.59µM*,-13.8%,5.17µM*,-21.4%
COc1ccccc1CNC(=O)[C@H](C)NC(=O)C1CCN(C(=O)[C@H](CCSC)NC(=O)OC(C)(C)C)CC1,-0.3%,-11.8,-14.2%,1.2%,-10.3%,-10.1%
